Measured values taken from the supplement of paper PMC3484114.
± gives the standard deviation.

system: OVCAR-3-derived ovarian cancer stem-like cells (spheroids); test: cell growth relative to untreated control; higher = more growth (less inhibition); conditions: 2.29 µM; 96 h
In short: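 After trypsin dissociation, OVCAR-3 spheroid-derived stem-like cells were placed in ultra-low attachment 96-well plates at 50,000 cells/mL in stem cell medium and preincubated for 24 h. Treatment at 2.29 uM followed for 96 h at 37°C, 5% CO2, with 4 replicate wells per compound. A 4 h TOX8 resazurin fluorescence read (ex 560/em 590 nm) gave viability, from which percent growth relative to untreated wells was derived after blank subtraction and Grubbs outlier removal.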

Row | Compound | cell growth
1 | C[n+]1cc2cc(O)c(O)cc2c2ccc3cc(O)c(O)cc3c21.c1ccncc1 | 91.8 ± 23%
2 | CC(=O)O[C@H]1C(=O)[C@@]2(C)[C@H]([C@H](OC(=O)c3ccccc3)[C@]3(O)C[C@H](O)C(C)=C1C3(C)C)[C@]1(OC(C)=O)CO[C@@H]1C[C@@H]2O | 123 ± 26%
3 | CO[C@@H]1[C@H](O)C[C@@H](O[C@@H]2C[C@H](Oc3cc4cc5c(c(O)c4c(O)c3C)C(=O)[C@@H](O[C@H]3C[C@@H](O[C@H]4C[C@@H](O[C@H]6C[C@](C)(O)[C@@H](OC(C)=O)[C@H](C)O6)[C@H](O)[C@@H](C)O4)[C@H](O)[C@@H](C)O3)[C@H]([C@H](OC)C(=O)[C@@H](O)[C@@H](C)O)C5)O[C@H](C)[C@@H]2OC(C)=O)O[C@@H]1C | 12.5 ± 3.1%
4 | CC[C@](C)(O)C(=O)O[C@H]1C(=O)O[C@@H]2C[C@H]3C(C)=C[C@H](O)[C@@H](O)[C@]3(C)[C@H]3[C@@]4(O)OC[C@]32[C@@H]1[C@@H](C)[C@H]4O | 138 ± 54%
5 | CC(C)(O)C=CC(=O)C(C)(O)C1C(O)CC2(C)C3CC=C4C(C=C(O)C(=O)C4(C)C)C3(C)C(=O)CC12C (stereo not drawn) | 28.1 ± 6.1%
6 | CCOC(=O)NC1=C(N2CC2)C(=O)C(NC(=O)OCC)=C(N2CC2)C1=O | 50.1 ± 9.1%
7 | CC(C)c1oc(=O)cc2c1[C@@H](O)[C@H]1OC(=O)[C@@]3(C)[C@@H](O)[C@H]4O[C@H]4[C@@]2(C)[C@@H]13 | 62.6 ± 32%
8 | CC(C)OP(=O)(OC(C)C)C(N(C)C)P(=O)(OC(C)C)OC(C)C.[Cl][Sn]([Cl])([Cl])[c]1ccccc1 | 62.2 ± 17%
